These results are taken from PubChem BioAssay (NCI).

About 83,000 compounds went through this panel and 20% of them were active in at least one assay; those are over-represented in the sample as a whole.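 For each line, cells grew in 96-well plates with the test compound present at a single concentration for 48 hours.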 Values without a mark were called inactive. Active and inactive are the calls of the source. How the source made its calls: active means growth percent below 10; inactive means the rest.

For this assay, the system named is MDA-MB-468 breast. The experiment in a line: NCI-60 one-dose screen, 48 h (100 = growth as untreated, 0 = no growth, -100 = all killed). The note with it: 10 µM unless noted.
Regarding `O=C1CC(C(F)(F)F)Cc2nc3ccc(Br)cc3cc21` (stereo not given), the growth was 94.8%. The same measure for `COc1ccc(-c2ccc(-c3ccc(C(=N)N)cn3)s2)cc1`: 72.6%; for `CCOC(=O)CNC(=O)Nc1ccc(Oc2ccc(NC(=O)NCC(=O)OCC)cc2)cc1`: 99.5%; for `CN(C)c1ccc(C2(Cl)c3ccccc3N(C)c3ccccc32)cc1`: 50.8%. The same measure for `Cc1[nH]n(-c2ccccc2)c2nc3nncc3c(-c3ccc(Cl)cc3)c12`: 95.1%; for `CCOC(=O)[C@@H]1CSC(CC)=C(C(=O)O)N1`: 113%; for `CCOC(=O)C1=C(N)Oc2c(sc3c(C)cccc23)C1c1ccc(OC)cc1` (stereo not given): 0.934% (active).

Consider `CC[C@@H](c1ccc(O)c(O)c1)[C@@H](CC)c1ccc(O)c(O)c1`, for which the growth was 53.1%. The same measure for `Cc1c(NC(=O)CSc2nc3sc4c(c3c(=O)n2-c2ccc(Cl)cc2)CCCC4)c(=O)n(-c2ccccc2)n1C`: 89.8%. The same measure for `O=C(Nc1ccc(OS(=O)(=O)c2ccccc2)cc1)C12CC3CC(CC(C3)C1)C2`: 40.5%. The same measure for `COC(=O)c1ccc(NC(=O)c2ccc(-c3cccc([N+](=O)[O-])c3)o2)cc1`: 96.5%. Turning to `CC(C)=CCNc1ncnc2c1ncn2C1OC(COP(=O)(O)O)C(O)C1O` (stereo not given), the growth is 23.3%. Consider `O=C(N/N=C/c1ccc(F)cc1)c1ccccc1Nc1cccc(C(F)(F)F)c1`, for which the growth is 83.9%.

Consider `COc1cc(C2c3cc4c(cc3C(O)C(CO)C2CO)OCO4)cc(OC)c1OC` (stereo not given), for which the growth was -17.7% (active). The same measure for `O=C1c2ccccc2C(=O)c2c1ccc1[nH]c(CCl)nc21`: -28.6% (active).
